Each structure is given as a SMILES string.

The target in one experiment is Solute carrier family 2, facilitated glucose transporter member 1 (Homo sapiens) (UniProt P11166). As to the kind of experiment: ST_JUDE_LEISH: Cytotoxicity at 2uM final concentration against transgenic Leishmania Mexicana promastigotes LmGLUT1 that are glucose transport deficient and complemented with the human glucose transporter GLUT1. Activity is measured by DNA content using SYBR green in vitro. The format is functional.
Solute carrier family 2, facilitated glucose transporter member 1 (Homo sapiens), sequence (P11166 whole entry): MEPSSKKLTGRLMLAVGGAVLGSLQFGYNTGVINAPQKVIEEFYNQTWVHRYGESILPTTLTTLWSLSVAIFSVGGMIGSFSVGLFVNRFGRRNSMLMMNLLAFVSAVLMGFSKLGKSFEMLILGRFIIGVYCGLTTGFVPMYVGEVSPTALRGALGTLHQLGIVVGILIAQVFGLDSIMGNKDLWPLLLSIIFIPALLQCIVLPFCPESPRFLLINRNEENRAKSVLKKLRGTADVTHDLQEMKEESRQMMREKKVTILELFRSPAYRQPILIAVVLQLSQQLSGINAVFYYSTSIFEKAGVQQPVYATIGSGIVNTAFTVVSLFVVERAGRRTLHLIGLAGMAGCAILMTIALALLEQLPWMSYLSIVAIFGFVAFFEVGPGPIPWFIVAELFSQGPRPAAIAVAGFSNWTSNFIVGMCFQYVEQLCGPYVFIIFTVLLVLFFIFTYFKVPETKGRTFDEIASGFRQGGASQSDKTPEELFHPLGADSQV
As for `OCCCCCCNc1nc(NCc2ccccc2-c2ccc(C(F)(F)F)cc2)nc(N2CCNCC2)n1`, the inhibition (in general, the change of the read-out against control, counted positive when it falls) was 1.31%.

With `O=C(NC1c2ccccc2Oc2ccccc21)c1ccccc1O`, the inhibition was -3%.

With `O=C(Nc1ccc(Cl)cc1)Nc1cccc(-c2cccc(-c3nc4cc(F)ccc4[nH]3)c2)c1`, the inhibition was found to be 7%.

As to `Fc1ccc(-c2csc3ncnc(Cl)c23)cc1`, the inhibition was -0.36%.

For the compound `OCCNc1nc(Nc2cccc(O)c2)nc2ccccc12`, the inhibition was 4.65%.

Regarding `Cc1noc(C)c1-c1cccc(CNCc2cccc(-c3cccc(-c4nc5cc(C(F)(F)F)ccc5[nH]4)c3)c2)c1`, the inhibition was 0.14%.

Take `CN(C)c1ccc(CN2CCC(CNC(=O)c3cc(-c4ccccc4Cl)cs3)C2)cc1` (stereo not given): the inhibition was 0.57%.

Consider `COc1ccc2nc3cc(Cl)ccc3c(Nc3ccc(O)c(CN4CC5CCC(CC5)C4)c3)c2c1`, for which the inhibition came out at 4.99%.

As to `N=C(N)Nc1ccc(NC(=O)Nc2ccc(NC(=N)N)cc2)cc1`, the inhibition amounted to 0.9%.

Turning to `CNCc1ccc(CN(C)c2nc(N)c3cc(OC)c(OC)cc3n2)cc1`, the inhibition came to 4.8%.

Turning to `CCCNCc1ccc(-c2ccc(CN(C(=O)c3nn(-c4ccccc4)nc3C)C(C)CN(C)C)cc2)nc1` (stereo not given), the inhibition was found to be 1.37%.

Take `COc1ccc(F)cc1-c1ccccc1CNC(=O)c1cnn(-c2ccc([N+](=O)[O-])cc2)c1C(F)(F)F`: the inhibition was 2.16%.

`Cn1c(NC(=O)C2CCC(CNC(=O)c3ccc(O)c(-c4cccc([N+](=O)[O-])c4)c3)CC2)nc2ccccc21` (stereo not given): the inhibition came to 1.57%.

On to `CC(Cc1ccc(OCC(=O)NCC2CCN(CCc3cccc(Cl)c3)CC2)cc1)NCCc1cccc(Cl)c1` (stereo not given), for which the inhibition was 3.07%.

For the compound `CCCCC(CC)NC(=O)[C@H]1CNCCN1C(=O)CCCc1ccccc1` (stereo not given in full), the inhibition amounted to 1.73%.

With `Cc1ccc(-n2nc3ccc(NC(=O)c4ccc([N+](=O)[O-])o4)cc3n2)cc1C`, the inhibition is 60.8%.

As for `O=C(NCCc1ccccc1)N(Cc1ccccc1-c1cccc(CNC2CCCC2)c1)C1CCN(Cc2ccccc2)CC1`, the inhibition was 8.2%.

For the compound `CCOc1cccc(C(=O)Nc2nonc2-c2ccc(OC)c(OC)c2)c1`, the inhibition amounted to 10.3%.

As to `CCOC(=O)c1c(NC(=O)c2ccccc2)sc2c(O)c(CNC3CCCCC3)ccc12`, the inhibition is -1.14%.

With `CC(N)(Cc1ccc(O)cc1)c1nnn[nH]1` (stereo not given), the inhibition was -0.06%.

Consider `Cc1cc(C(=O)Nc2ccc3c(ccn3C3CCCN(Cc4ccc(C(F)(F)F)cc4F)CC3)c2)no1` (stereo not given), for which the inhibition was -0.37%.

In the case of `CCN(CC)CCCC(C)N=c1cc(C=Cc2ccccc2Cl)[nH]c2cc(Cl)ccc12` (stereo not given), the inhibition is 3.06%.

As for `Cc1cccc2nc(-c3ccc(-c4ccc(CNCc5ccccc5)cc4)cc3)[nH]c12`, the inhibition worked out at 3.54%.

On to `O=C(Nc1cccc(Cl)c1)OC1CCCN2CCCCC12` (stereo not given), for which the inhibition came out at 10.8%.

Regarding `O=C(Nc1cc(Cl)cc(Cl)c1)c1cc(Cl)c(=O)n(Cc2cccc(Cl)c2)c1`, the inhibition came to 3.25%.

Consider `CN(C)Cc1ccc(-c2cc3c(Nc4ccc(OCc5cccc(F)c5)c(Cl)c4)ncnc3s2)[nH]1`, for which the inhibition was determined as 2.15%.

Turning to `CC(C)C(=O)n1ncc2c3c(N)nc(N)nc3ccc21`, the inhibition is -0.81%.

For the compound `c1ccc(Oc2ccc(Nc3nncc4ccccc34)cc2)cc1`, the inhibition came out at 1.62%.

As for `O=C(NCCCCN1CCN(c2cccc(Cl)c2Cl)CC1)c1ccc2c(c1)CCN(C1CCC1)CC2`, the inhibition is 1.09%.

Take `CC(C)(CNCc1ccc(Cl)cc1)c1nc(-c2ccc(Cl)c(O)c2)c(-c2ccncc2)[nH]1`: the inhibition amounted to 0.66%.

`O=C(Nc1cccc(-c2nn3ccccc3c2-c2ccnc(Nc3ccc(Cc4ccncc4)cc3)n2)c1)c1c(F)cccc1F`: the inhibition was 12%.

Take `FC(F)(F)c1cccc(Nc2nc3ccccc3nc2Nc2cccc(C(F)(F)F)c2)c1`: the inhibition was -0.24%.

In the case of `CCCCCCCCOc1c(OCC)cc(Cc2cnc(N)nc2N)cc1OCC`, the inhibition turned out to be 13.7%.

On to `CC(C)(C)OC(=O)[C@H](CC(N)=O)NC(=O)c1ccc(-c2ccc(-c3nc4cc(C(F)(F)F)ccc4[nH]3)s2)cc1`, for which the inhibition is 5.01%.

On to `CCOc1cc(Cc2cnc(N)nc2N)ccc1OC`, for which the inhibition was 0.52%.

Turning to `O=C(NCc1ccc(C(=O)NC2CCCCCC2)cc1)c1ccc(O)c(-c2ccc(Cl)c(Cl)c2)c1`, the inhibition was determined as 1.17%.

Consider `N=C(N)c1cccc(OCCCOc2cccc(NC(=O)Nc3ccc([N+](=O)[O-])cc3)c2)c1`, for which the inhibition is 4.46%.

For the compound `COc1cccc2c(O)c(CNC3CCCCC3)ccc12`, the inhibition is -0.95%.

For the compound `CCNC(C)(C)CN(Cc1ccc(-c2ccc(C(F)(F)F)cc2)cc1)C(=O)Cn1c(CCc2cccc(F)c2F)nc(=O)c2ccccc21`, the inhibition stood at 3.91%.

As for `CCC(CC)n1cc2c(ccc3nc(N)nc(N)c32)n1`, the inhibition is -1.92%.

The next experiment has as its target Hexose transporter 1 (Plasmodium falciparum) (UniProt O97467). As to the kind of experiment: ST_JUDE_LEISH: Cytotoxicity at 2uM final concentration against transgenic Leishmania Mexicana promastigotes LmPfHT that are glucose transport deficient and complemented with the Plasmodium falciparum hexose transporter. Activity is measured by DNA content using SYBR green in vitro. It is filed as functional.
For the compound `OCCCCCCNc1nc(NCc2ccccc2-c2ccc(C(F)(F)F)cc2)nc(N2CCNCC2)n1`, the inhibition is -1.2%.

Take `O=C(NC1c2ccccc2Oc2ccccc21)c1ccccc1O`: the inhibition was -0.11%.

Regarding `O=C(Nc1ccc(Cl)cc1)Nc1cccc(-c2cccc(-c3nc4cc(F)ccc4[nH]3)c2)c1`, the inhibition was determined as 6.99%.

As to `Fc1ccc(-c2csc3ncnc(Cl)c23)cc1`, the inhibition was -0.72%.

Regarding `OCCNc1nc(Nc2cccc(O)c2)nc2ccccc12`, the inhibition turned out to be 3.14%.

Consider `Cc1noc(C)c1-c1cccc(CNCc2cccc(-c3cccc(-c4nc5cc(C(F)(F)F)ccc5[nH]4)c3)c2)c1`, for which the inhibition was found to be 1.85%.

Take `CN(C)c1ccc(CN2CCC(CNC(=O)c3cc(-c4ccccc4Cl)cs3)C2)cc1` (stereo not given): the inhibition was -3.68%.

Consider `COc1ccc2nc3cc(Cl)ccc3c(Nc3ccc(O)c(CN4CC5CCC(CC5)C4)c3)c2c1`, for which the inhibition worked out at 4.24%.

As for `N=C(N)Nc1ccc(NC(=O)Nc2ccc(NC(=N)N)cc2)cc1`, the inhibition worked out at 0.77%.

As to `CNCc1ccc(CN(C)c2nc(N)c3cc(OC)c(OC)cc3n2)cc1`, the inhibition was 5.4%.

With `CCCNCc1ccc(-c2ccc(CN(C(=O)c3nn(-c4ccccc4)nc3C)C(C)CN(C)C)cc2)nc1` (stereo not given), the inhibition was found to be 0.07%.

Regarding `COc1ccc(F)cc1-c1ccccc1CNC(=O)c1cnn(-c2ccc([N+](=O)[O-])cc2)c1C(F)(F)F`, the inhibition was 2.84%.

As to `Cn1c(NC(=O)C2CCC(CNC(=O)c3ccc(O)c(-c4cccc([N+](=O)[O-])c4)c3)CC2)nc2ccccc21` (stereo not given), the inhibition amounted to 2.47%.

Turning to `CC(Cc1ccc(OCC(=O)NCC2CCN(CCc3cccc(Cl)c3)CC2)cc1)NCCc1cccc(Cl)c1` (stereo not given), the inhibition is 4.09%.

Regarding `CCCCC(CC)NC(=O)[C@H]1CNCCN1C(=O)CCCc1ccccc1` (stereo not given in full), the inhibition was 1.94%.

As for `Cc1ccc(-n2nc3ccc(NC(=O)c4ccc([N+](=O)[O-])o4)cc3n2)cc1C`, the inhibition stood at 82.4%.

For `O=C(NCCc1ccccc1)N(Cc1ccccc1-c1cccc(CNC2CCCC2)c1)C1CCN(Cc2ccccc2)CC1`, the inhibition was determined as 4.49%.

On to `CCOc1cccc(C(=O)Nc2nonc2-c2ccc(OC)c(OC)c2)c1`, for which the inhibition worked out at 9.2%.

Regarding `CCOC(=O)c1c(NC(=O)c2ccccc2)sc2c(O)c(CNC3CCCCC3)ccc12`, the inhibition is -0.58%.

In the case of `CC(N)(Cc1ccc(O)cc1)c1nnn[nH]1` (stereo not given), the inhibition turned out to be 1.3%.

As for `Cc1cc(C(=O)Nc2ccc3c(ccn3C3CCCN(Cc4ccc(C(F)(F)F)cc4F)CC3)c2)no1` (stereo not given), the inhibition is 0.5%.

As to `CCN(CC)CCCC(C)N=c1cc(C=Cc2ccccc2Cl)[nH]c2cc(Cl)ccc12` (stereo not given), the inhibition was found to be 3.03%.

Consider `Cc1cccc2nc(-c3ccc(-c4ccc(CNCc5ccccc5)cc4)cc3)[nH]c12`, for which the inhibition stood at 3.32%.

For the compound `O=C(Nc1cccc(Cl)c1)OC1CCCN2CCCCC12` (stereo not given), the inhibition was determined as 10.6%.

For the compound `O=C(Nc1cc(Cl)cc(Cl)c1)c1cc(Cl)c(=O)n(Cc2cccc(Cl)c2)c1`, the inhibition was -1.14%.

Regarding `CN(C)Cc1ccc(-c2cc3c(Nc4ccc(OCc5cccc(F)c5)c(Cl)c4)ncnc3s2)[nH]1`, the inhibition turned out to be 2.19%.

As to `CC(C)C(=O)n1ncc2c3c(N)nc(N)nc3ccc21`, the inhibition was -1.08%.

On to `c1ccc(Oc2ccc(Nc3nncc4ccccc34)cc2)cc1`, for which the inhibition was determined as 0.25%.

For the compound `O=C(NCCCCN1CCN(c2cccc(Cl)c2Cl)CC1)c1ccc2c(c1)CCN(C1CCC1)CC2`, the inhibition was -1.47%.

On to `CC(C)(CNCc1ccc(Cl)cc1)c1nc(-c2ccc(Cl)c(O)c2)c(-c2ccncc2)[nH]1`, for which the inhibition amounted to 0.31%.

`O=C(Nc1cccc(-c2nn3ccccc3c2-c2ccnc(Nc3ccc(Cc4ccncc4)cc3)n2)c1)c1c(F)cccc1F`: the inhibition came out at 17.3%.

Consider `FC(F)(F)c1cccc(Nc2nc3ccccc3nc2Nc2cccc(C(F)(F)F)c2)c1`, for which the inhibition amounted to 0.5%.

As to `CCCCCCCCOc1c(OCC)cc(Cc2cnc(N)nc2N)cc1OCC`, the inhibition was 7.75%.

As to `CC(C)(C)OC(=O)[C@H](CC(N)=O)NC(=O)c1ccc(-c2ccc(-c3nc4cc(C(F)(F)F)ccc4[nH]3)s2)cc1`, the inhibition is 3.22%.

As for `CCOc1cc(Cc2cnc(N)nc2N)ccc1OC`, the inhibition was found to be 0.12%.

With `O=C(NCc1ccc(C(=O)NC2CCCCCC2)cc1)c1ccc(O)c(-c2ccc(Cl)c(Cl)c2)c1`, the inhibition is 1.13%.

For the compound `N=C(N)c1cccc(OCCCOc2cccc(NC(=O)Nc3ccc([N+](=O)[O-])cc3)c2)c1`, the inhibition is 3.16%.

For the compound `COc1cccc2c(O)c(CNC3CCCCC3)ccc12`, the inhibition is -0.26%.

As for `CCNC(C)(C)CN(Cc1ccc(-c2ccc(C(F)(F)F)cc2)cc1)C(=O)Cn1c(CCc2cccc(F)c2F)nc(=O)c2ccccc21`, the inhibition turned out to be 3.3%.

For the compound `CCC(CC)n1cc2c(ccc3nc(N)nc(N)c32)n1`, the inhibition was -0.91%.

These data come from ChEMBL document CHEMBL3433997, “St. Jude Leishmania screening dataset” (2016).
